High-throughput results from PubChem.
Compounds with a hit are over-represented: about 5.4% of the library has one in this group of screens.
Calb FLC – C. albicans growth modulation with fluconazole | C. albicans CaCi-2 (fluconazole-resistant clinical isolate) + fluconazole, Alamar Blue growth, 48 h | growth inhibition, % (test concentration not listed) | hit rate 0.57% among 300,000 | AID 1979;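 active = growth inhibition above about 58% in most replicates, limit read from the data, passing the limit was not always enough; inconclusive = exactly half the replicates above a set limit; inactive = most replicates below a set limit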;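 also: all wells also contain fluconazole at 8 µg/ml as a sub-toxic cotreatment; 0% = median of DMSO wells and 100% = median of geldanamycin control wells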
PP1 counter – counter-screen for PP5 inhibitors: inhibitors of human PP1-alpha. P62136. inhibition, % at 6.7 µM. purified PP1alpha, OMFP fluorescence. AID 2235. hit rate 0.9% among 320,000;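 active = inhibition above the mean inhibition of all tested compounds plus 3 SD, computed separately for each screening campaign, cut at about 15% in these data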
Target sequence (P62136 whole entry, looked up): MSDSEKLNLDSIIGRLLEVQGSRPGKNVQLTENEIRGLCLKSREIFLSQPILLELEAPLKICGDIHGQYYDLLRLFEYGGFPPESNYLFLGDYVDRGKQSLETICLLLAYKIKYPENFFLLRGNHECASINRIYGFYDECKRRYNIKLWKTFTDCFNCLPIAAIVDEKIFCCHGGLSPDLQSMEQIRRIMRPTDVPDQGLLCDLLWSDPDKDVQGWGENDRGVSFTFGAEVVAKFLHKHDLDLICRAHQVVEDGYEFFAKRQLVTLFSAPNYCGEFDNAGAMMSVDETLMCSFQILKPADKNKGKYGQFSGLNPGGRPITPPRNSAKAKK
PP5 primary – inhibitors of human protein phosphatase 5 (PP5); purified PP5c, OMFP substrate fluorescence; inhibition, % at 6.7 µM; hit rate 0.18% among 320,000; P53041;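 active = inhibition above the campaign's mean inhibition across all tested compounds plus 3 SD, cut at about 9.5% in these data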;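 also: 0% = DMSO only and 100% = 100 µM cantharidin control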
CSC inhib – blocks cancer stem cells. cancer stem cell-like cells viability, luminescence. inhibition, % at 7.5 µM. hit rate 1.1% among 300,000; in the data active = inhibition above about 75%; inconclusive = no clear call, values can overlap the other calls; tested in HMLE shEcad cells
ALR H2O2 inh – inhibitors of human sulfhydryl oxidase ALR | purified ALR, DTT oxidation, H2O2 HRP-luminol luminescence | inhibition, % (no concentration beside the values) | AID 485317 | hit rate 3.8% among 290,000;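 active = mean replicate inhibition above about 79%, with every replicate also reaching it, limit read from the data; inconclusive = only one of the two criteria met; inactive = mean below limit and not every replicate reaching it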
* = called active by the depositor; ? = inconclusive; / = no result given.

SMILES	Calb FLC	PP1 counter	PP5 primary	CSC inhib	ALR H2O2 inh
Cc1cc(C)cc(NS(=O)(=O)c2ccc(-c3cnc(C4CC4)o3)cc2)c1	0	0	7	/	-24
CC1(C)CNc2cc(N)ccc2S1	-13	5	7	9	84*
COc1ccc(C2Nc3ccccc3C(=O)N2c2ccccc2)cc1COc1ccccn1 (centres undefined)	0	-1	1	/	-4
CCOC(=O)C1=C(C)N(CCO)C(=O)NC1c1ccccc1 (centres undefined)	4	0	0	-11	-9
CCOC(=O)C1CCN(S(=O)(=O)c2cccc(-c3cn4ccccc4n3)c2)CC1	-4	2	1	8	99*
O=C(NCc1ccccc1Cl)C1CCCN(S(=O)(=O)c2cnc[nH]2)C1 (centres undefined)	-5	-4	-1	-10	94*
COC(=O)C(C(=O)OC)C(CC(=O)c1ccc(C)cc1)c1cc(OC)c(OC)c(OC)c1 (centres undefined)	-5	-1	1	7	97*
CCOC(=O)C1CCCN(c2ncnc3c2cnn3-c2ccc(Cl)cc2)C1 (centres undefined)	2	1	4	8	-1
CCOc1ccc(NC(=O)CSc2nncc(=O)n2N)cc1	1	-3	3	-6	96*
COCCCNC(=S)N/N=C/c1ccc(OC)cc1	0	-1	2	-11	13
c1ccc(-n2cnc3cc(NCc4ccccn4)ccc32)cc1	-10	1	0	-5	100*
O=C(NNC(=S)NC(=O)c1cccc([N+](=O)[O-])c1)c1ccc(O)cc1	30	-4	3	4	88*
Cc1cc(C)nc(SCC(=O)c2cc3ccccc3oc2=O)n1	-3	-7	2	-5	93*
CC1=C/C(=C/N(C)C)C(=O)O1	-21	1	-1	3	-5
CCOc1cc(/C=N/N=C2/NC(=O)C(CC(=O)O)S2)ccc1OS(=O)(=O)c1ccc(C)cc1 (centres undefined)	11	/	/	/	/
CC(=O)N1CCc2cc(S(=O)(=O)NC(CC(C)C)C(=O)Nc3cc(C)ccn3)ccc21 (centres undefined)	5	-6	2	-18	/
COc1ccc(CNC(=S)Nc2ccc(-c3ccccc3)cc2)cc1	10	-4	1	-2	95*
CCOc1ccc(C2NC(=O)c3sc(=S)n(-c4ccccc4)c3N2)cc1 (centres undefined)	-6	2	2	-2	81*
CCOc1ccccc1NC(=O)C(c1ccccc1)N1CCN(CC(=O)N2CCCC2)CC1 (centres undefined)	/	/	/	2	-7
CCOC(=O)C(=O)/C(=C\N(C)C)c1onc(-c2ccccc2Cl)c1C(=O)OC	21	-3	-1	-9	0
C[C@H](N)c1nnc(SCC(=O)c2ccc(Cl)cc2)o1	46	1	1	/	/
COc1ccc(OC)c(-c2c3cc(O)c(=O)cc-3oc3cc(O)c(O)cc23)c1	/	-103	-82	95*	80*
CCOC(=O)c1c(NC(=O)/C=C\C(=O)O)sc(C)c1-c1ccccc1	29	3	-2	0	-2
Cc1cc(C)cc(NC(=O)c2sc3nc4n(c(=O)c3c2C)CCC4)c1	-3	-2	5	-10	-10
COc1cc(OC)cc(C(=O)NNC(=S)NC(=O)c2cccnc2)c1	-7	-2	2	16	98*
SMILES	Calb FLC	PP1 counter	PP5 primary	CSC inhib	ALR H2O2 inh
N#CNC(=Nc1cccc(C(F)(F)F)c1)SCc1ccc(C(=O)O)cc1	-5	0	1	5	99*
Cc1cc(S(=O)(=O)N2CCN=C2c2ccccc2)ccc1F	8	-4	1	-5	-42
CCOc1cc(C(=O)Nc2ccc3c(c2)OCO3)ccc1OCCOc1ccccc1Cl	-35	1	-1	-6	0
CCOCC(=O)N1CCCC(C(=O)OCC)C1 (centres undefined)	-8	-4	2	0	-2
Cc1ccc(-n2c(SCC(=O)NNC(=S)Nc3ccccc3)nc3ccccc3c2=O)cc1	-5	-1	0	-5	-3
CCOC(=O)C1=C(C)NC(=O)NC1c1ccc(N(CC)CC)cc1 (centres undefined)	-7	-1	-1	-8	98*
Oc1ccc(N=Nc2ccc(Br)cc2)c(O)c1	-3	0	1	92*	99*
CCOC(=O)CC(=O)CSc1ncnc2c1oc1ccccc12	-9	0	1	-2	4
COc1ccc(C2CC(c3cccs3)=NN2C(=O)CCC(=O)O)cc1 (centres undefined)	-11	1	0	-12	-3
CCOC(=O)/C(C#N)=C/c1cc2ccccc2nc1Cl	2	-6	-3	0	8
COc1cccc(NC(=O)CSc2nc3c(c(=O)n2C)SC(C)C3)c1 (centres undefined)	4	-2	1	-7	99*
O=C(CCc1nc2ccccc2c(=O)[nH]1)NCC(=O)Nc1ccc(F)c(F)c1	4	-5	-1	-17	-7
CC(Oc1ccc(Cl)cc1)C(=O)NNC(=S)NC(=O)c1ccco1 (centres undefined)	?	2	-1	7	98*
